Laboratory results published in PubChem BioAssay (NCATS).
Where “and” joins values, the source holds several entries; their conditions need not be identical. Equal entries are not always repeated. Records with an inconclusive call do not appear. A call without a number means that no potency is given here. Calls of active or inactive are those of the source. Unless noted, calls come from the whole dose curve; as a rule, active = well fitted curve in the direction sought with a large enough effect; inconclusive = small, poorly fitted or top-dose-only effect, or another doubt; inactive = no such curve, though single readings can be large; an effect the other way counts as inactive or inconclusive.

What was measured:
[1] = qHTS Assay for Identifying Gametocytocidal Compounds (AID 743244);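 note: actives lower the fluorescent signal which means gametocytes are killed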; conditions: P. falciparum 3D7 stage III-V gametocytes, alamarBlue, 72 h; max response: stronger effect = lower value
Method in brief: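 Fluorescence at Ex 525/Em 598 nm, recorded 24 h after alamarBlue addition, reports residual metabolic activity of 3D7 gametocytes (stages III–V) following 72 h compound exposure at 37 °C, 5% CO2.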

[2] = qHTS assay for cell viability of the p53RE-bla HCT-116 cell line (AID 743292); note: nearly all actives have a fitted effect of over 55% in size
Method in brief: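 Quantitative high-throughput format: compounds in DMSO were pinned onto p53RE-bla HCT-116 cells (4,000/well) and incubated 16 h at 37 C. Total intracellular ATP, read by CellTiter-Glo luminescence, reflects viable cell number.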

[3] = qHTS assay to identify small molecule inhibitors of chordoma cells - UCH-1 (AID 1259355); note: nearly all actives have a fitted effect of over 55% in size
Method in brief: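 Screening used approved and investigational drugs in 15-point titration against 800 seeded cells per well. A fixed combination of auranofin with camptothecin, doxorubicin, rubitecan and topotecan followed compound addition, and growth was scored by CellTiter-Glo after 48hr.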

[4] = qHTS assay to identify small molecule inhibitors of chordoma cells - UCH-2 (AID 1259356)
[5] = P-glycoprotein substrates identified in KB-8-5-11 adenocarcinoma cell line, qHTS therapeutic library screen (AID 1346987); conditions: outcome: dose series up to 44.5 µM unless noted; note: nearly all actives have a fitted effect of over 65% in size; note: potency is the fitted concentration of half-maximal effect
Method in brief: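 Luminescence from CellTiter-Glo, read 5 min after addition, quantified survival of KB-8-5-11 (P-gp-overexpressing) cells exposed to compounds for 72 h. AC50 was derived from concentration-response curves.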

[6] = qHTS assay for cell viability of HEK293 cells (AID 743288); conditions: ATP luminescence (CellTiter-Glo), 18 h; max response: stronger effect = lower value; note: nearly all actives have a fitted effect of over 50% in size
Method in brief: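 ATP luminescence (CellTiter-Glo) reports metabolically competent cell number after parental HEK293 cells, 2,000/well, were treated with DMSO-dissolved compounds for 18 h at 37 C; reagent incubation 30 min, room temperature.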

[7] = qHTS profiling of the MIPE4 collection as inhibitors of Plasmodium falciparum (3D7) proliferation (AID 743344; call rule not given here); conditions: P. falciparum 3D7 in erythrocytes, SYBR Green DNA fluorescence, 72 h; at 28.5 µM (top of the series)
Method in brief: (§1)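 Parasite DNA was quantified by SYBR Green I fluorescence (ex 485, em 535 nm) after overnight lysis in saponin/Triton buffer at room temperature. Cultures at 0.3% parasitemia and 2.5% hematocrit were first exposed to compound for 72 h at 37 C; signals were normalised to artemisinin (0.29 uM) and vehicle wells.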

[8] = qHTS profiling of the MIPE4 collection as inhibitors of Plasmodium falciparum (DD2) proliferation (AID 743345; call rule not given here); conditions: P. falciparum Dd2 in erythrocytes, SYBR Green DNA, 72 h; at 28.5 µM (top of the series)
Method in brief: as §1

[9] = qHTS profiling of the MIPE4 collection as inhibitors of Plasmodium falciparum (DD2) proliferation (Rep 2) (AID 743346; call rule not given here); conditions: P. falciparum Dd2 in erythrocytes, SYBR Green DNA, 72 h; at 28.5 µM (top of the series)
Method in brief: as §1

[10] = qHTS profiling of the MIPE4 collection as inhibitors of Plasmodium falciparum (HB3) proliferation (AID 743347; call rule not given here); conditions: P. falciparum HB3 in erythrocytes, SYBR Green DNA, 72 h; at 28.5 µM (top of the series)
Method in brief: as §1

Structure (SMILES): CCOC(C)OCC
- max response [1]: 16.8% (inactive)
- outcome [2]: inactive
- Potency [3]: inactive
- Potency [4]: inactive
- Potency [5]: inactive

Structure (SMILES): CC(CCc1ccc(O)cc1)NCC(O)c1ccc(O)cc1 (stereo not given)
- max response [1]: 16.5% (inactive)
- Potency [3]: inactive
- Potency [4]: inactive
- Potency [5]: inactive

Structure (SMILES): C=CCCCCCCCCC(=O)OC
- max response [1]: 16.7% (inactive)
- Potency [3]: inactive
- Potency [4]: inactive
- Potency [5]: inactive

Structure (SMILES): CN(CCO)CC(O)Cn1cnc2c1c(=O)n(C)c(=O)n2C (stereo not given) (tested in a mixture with another compound)
- max response [1]: 2.62% (inactive)
- max response [6]: -3.27% (inactive)
- outcome [2]: inactive
- Potency [3]: inactive
- Potency [4]: inactive
- Potency [5]: inactive

Structure (SMILES): CC(C)O
- max response [1]: 0.211% (inactive)
- outcome [2]: inactive
- Potency [3]: inactive
- Potency [4]: inactive
- Potency [5]: inactive

Structure (SMILES): Cc1ncc[nH]1
- max response [1]: 20% (inactive)
- outcome [2]: inactive
- Potency [3]: inactive
- Potency [4]: inactive
- Potency [5]: inactive

Structure (SMILES): CC1=CCC2CC1C2(C)C (stereo not given)
- max response [1]: 3.27% (inactive)
- outcome [2]: inactive
- Potency [3]: inactive
- Potency [4]: inactive
- Potency [5]: inactive

Structure (SMILES): CCCCCCCCCCCCCCCCCC(=O)OC[C@@H](O)[C@H]1OC[C@H](O)[C@H]1O
- max response [1]: -8.87% (inactive)
- outcome [2]: inactive
- Potency [3]: inactive
- Potency [4]: inactive
- Potency [5]: inactive

Structure (SMILES): C[C@H](CCC(=O)O)[C@H]1CC[C@H]2[C@@H]3CC[C@@H]4C[C@H](O)CC[C@]4(C)[C@H]3C[C@H](O)[C@]12C
- max response [1]: 6.91% (inactive)
- outcome [2]: inactive
- Potency [3]: inactive
- Potency [4]: inactive
- Potency [5]: inactive

Structure (SMILES): OCCOCCOCCO
- max response [1]: -2.42% (inactive)
- max response [6]: -2.87% (inactive) and -1.37% (inactive)
- outcome [2]: inactive
- Potency [3]: inactive
- Potency [4]: inactive
- Potency [5]: inactive

Structure (SMILES): NCCN
- max response [1]: 20.9% (inactive)
- outcome [2]: inactive
- Potency [3]: inactive
- Potency [4]: inactive
- Potency [5]: inactive

Structure (SMILES): CCCCO
- max response [1]: 4.7% (inactive)
- outcome [2]: inactive
- Potency [3]: inactive
- Potency [4]: inactive
- Potency [5]: inactive

Structure (SMILES): CC(C)(C)CC(C)(C)c1ccc(OCCO)cc1
- max response [1]: 12.7% (inactive)
- max response [6]: -25.1% (inactive)
- outcome [2]: inactive
- Potency [3]: inactive
- Potency [4]: inactive
- Potency [5]: 13 µM (active)

Structure (SMILES): CC1(C)[C@H]2CC[C@]1(C)[C@H](O)C2
- max response [1]: 0.139% (inactive)
- Potency [3]: inactive
- Potency [4]: inactive
- Potency [5]: inactive

Structure (SMILES): ClC(Cl)Cl
- max response [1]: 9.6% (inactive)
- outcome [2]: inactive
- Potency [3]: inactive
- Potency [4]: inactive
- Potency [5]: inactive

Structure (SMILES): Oc1cccc(O)c1O
- max response [1]: -2.15% (inactive)
- max response [6]: -17.5% (inactive)
- outcome [2]: inactive
- Potency [3]: inactive
- Potency [4]: inactive
- Potency [5]: inactive

Structure (SMILES): C/C=C/C=C/C(=O)O
- max response [1]: -7.74% (inactive)
- max response [6]: 0.0589% (inactive)
- outcome [2]: inactive
- Potency [3]: inactive
- Potency [4]: inactive
- Potency [5]: inactive

Structure (SMILES): Cc1ccc(S(=O)(=O)NCl)cc1
- max response [1]: 4.72% (inactive)
- outcome [2]: inactive
- Potency [3]: inactive
- Potency [4]: inactive
- Potency [5]: inactive

Structure (SMILES): CCCCC(CC)COS(=O)(=O)O (stereo not given)
- max response [1]: -3.23% (inactive)
- outcome [2]: inactive
- Potency [3]: inactive
- Potency [4]: inactive
- Potency [5]: inactive

Structure (SMILES): O.O.O.O.O.O.O.O=S(=O)([O-])[O-].[Co+2]
- max response [1]: 0.797% (inactive)
- outcome [2]: inactive
- Potency [3]: inactive
- Potency [4]: inactive
- Potency [5]: inactive

Structure (SMILES): O=C(O)[C@H]1C(=CCO)O[C@H]2CC(=O)N12
- parasite growth, % of DMSO control [7]: 93.2%
- parasite growth remaining, % of DMSO control (lower = more inhibition) [8]: 103%
- parasite growth, % of control (lower = inhibition) [9]: 115%
- growth, % of control [10]: 93.1%

Structure (SMILES): CC(=O)[C@H]1CC[C@H]2[C@@H]3C=CC4=CC(=O)CC[C@@]4(C)[C@H]3CC[C@]12C
- parasite growth, % of DMSO control [7]: 84.6%
- parasite growth remaining, % of DMSO control (lower = more inhibition) [8]: 96.9%
- parasite growth, % of control (lower = inhibition) [9]: 165%
- growth, % of control [10]: 95.1%

Structure (SMILES): CCCC(CCC)C(=O)OC1C[C@H]2CC[C@@H](C1)[N+]2(C)C (stereo not given in full)
- Potency [3]: inactive
- Potency [5]: inactive

Structure (SMILES): O=C(CO)[C@@H](O)[C@H](O)[C@@H](O)C(=O)O
- max response [1]: 23.9% (inactive)
- Potency [3]: inactive
- Potency [5]: inactive

Structure (SMILES): c1ccc2ccccc2c1
- max response [1]: 6.18% (inactive)
- outcome [2]: inactive
- Potency [3]: inactive
- Potency [5]: inactive

Structure (SMILES): CC(C)=CCC/C(C)=C/CC/C(C)=C/CC/C=C(\C)CC/C=C(\C)CCC=C(C)C
- max response [1]: -7.41% (inactive) and 5.06% (inactive)
- Potency [3]: inactive
- Potency [5]: inactive

Structure (SMILES): O=C1CCC(=O)N1CO
- max response [1]: -5.34% (inactive)
- Potency [3]: inactive
- Potency [5]: inactive

Structure (SMILES): O=C(NNCS(=O)(=O)O)c1ccncc1
- max response [1]: -7.51% (inactive)
- Potency [3]: inactive
- Potency [5]: inactive

Structure (SMILES): NCCO/C=C/[C@H](N)C(=O)O
- max response [1]: -0.535% (inactive)
- outcome [2]: inactive
- Potency [3]: inactive
- Potency [5]: inactive

Structure (SMILES): FC(F)(F)C(F)(F)C(F)(F)C(F)(F)C(F)(F)C(F)(F)F
- max response [1]: 13.2% (inactive)
- Potency [3]: inactive
- Potency [5]: inactive

Structure (SMILES): CNCC(O)c1ccc(OC(=O)C(C)(C)C)c(OC(=O)C(C)(C)C)c1 (stereo not given)
- max response [1]: -11.6% (inactive)
- Potency [3]: inactive
- Potency [5]: inactive

Structure (SMILES): O=C(O)c1ccc(OCCn2ccnc2)cc1
- max response [1]: 0.359% (inactive)
- Potency [3]: inactive
- Potency [5]: inactive

Structure (SMILES): CN1C(C(=O)Nc2ccccn2)C(=O)c2sc(Cl)cc2S1(=O)=O (stereo not given)
- max response [1]: 11.6% (inactive)
- Potency [3]: inactive

Structure (SMILES): O=[N+]([O-])c1c(Cl)cccc1-c1c[nH]cc1Cl
- max response [1]: 0.263% (inactive)
- Potency [3]: inactive
